# Entries with a potency or affinity are not part of this list.
# Test system: Staphylococcus aureus
# Conditions: Concentration 32 ug.mL-1;; ASSAY_TEST Inhibition of Bacterial Growth; detection method Absorption (OD600); MEDIA CAMHB; plate type 384well; NBS; CORNING #3640; time 18 hr
row,Structure (SMILES),Inhibition [%]
1,COc1ccc(-c2cc3c4nnc(SCC(=O)Nc5ccc(C)cc5Cl)n4ccn3n2)cc1,2.3
2,Cc1oc(-c2cccc(Cl)c2)nc1CSc1nc2ccccc2n2c(C(C)C)nnc12,3.52
3,COC(=O)c1ccccc1NC(=O)Cn1nc2c3cc(-c4ccc(OC)cc4)nn3ccn2c1=O,11.07
4,Cc1ccc(NC(=O)Cn2nc3c(Sc4ccccc4)nccn3c2=O)c(C)c1,5.22
5,Cc1cccc(N(Cc2ccccc2F)S(=O)(=O)c2ccc3nncn3c2)c1,-3.86
6,CC1CCN(C(=O)Cn2nc3n(Cc4cccs4)c(=O)c4sccc4n3c2=O)CC1,3.66
7,Cc1ccc(NC(=O)Cn2nc3c(SC4CCCCC4)nccn3c2=O)c(Br)c1,0.51
8,CCC(C)NC(=O)CCn1c(=O)c2ccccc2n2c(=O)n(CC(=O)NCc3cccs3)nc12 (stereo not drawn),6.1
9,CCOc1ccc(NC(=O)Cn2nc3ccc(Sc4cccc(F)c4)nn3c2=O)cc1,2.36
10,CCCc1nnc2c(=O)n(CC(=O)Nc3ccc(Br)cc3)c3ccccc3n12,11.05
11,Cc1ccc(-c2cc3c4nnc(SCC(=O)Nc5cccc(Cl)c5C)n4ccn3n2)cc1,-6.47
12,CCOc1ccccc1CNC(=O)CCc1nnc2ccc(-c3ccccc3)nn12,9.42
13,Cc1cccc(C)c1NC(=O)Cn1nc2ccc(SCc3ccc(Cl)cc3)nn2c1=O,-3.66
14,Cc1ccc(-c2cc3c4nn(CC(=O)Nc5ccccc5C)c(=O)n4ccn3n2)cc1C,5.58
15,Cc1ccc(NC(=O)Cn2nc3c(Sc4ccccc4)nc4ccccc4n3c2=O)cc1C,-2.53
16,COc1ccccc1-n1ccn2c(=O)n(Cc3ccc(F)cc3Cl)nc2c1=O,9.6
17,O=C(Cn1nc2nc(Nc3ccc(F)cc3)ccn2c1=O)Nc1cc(F)ccc1F,11.9
18,CCc1ccccc1NC(=O)Cn1nc2n(C)c(=O)c3c(c(-c4ccccc4)cn3C)n2c1=O,6.44
19,Cc1cc(C)cc(N(Cc2c(F)cccc2Cl)S(=O)(=O)c2cccn3cnnc23)c1,4.69
20,COc1ccccc1-n1ccn2c(SCC(=O)c3ccc(C)cc3C)nnc2c1=O,6.26

row,Structure (SMILES),Inhibition [%]
1,COc1cc(NC(=O)C(C)Sc2nnc3c(=O)n(-c4ccccc4OC)ccn23)cc(OC)c1 (stereo not drawn),15.1
2,O=C(Cn1nc2c3cc(-c4ccc(F)cc4)nn3ccn2c1=O)Nc1ccc(Br)cc1,-9.12
3,O=C(Cn1nc2c(N3CCOCC3)nccn2c1=O)Nc1ccc(Cl)cc1F,8.72
4,CCOc1ccc(-n2ccn3c(SCC(=O)Nc4ccc(C)c(C)c4)nnc3c2=O)cc1,-4.99
5,COc1ccc(NC(=O)Cn2nc3c4cc(-c5ccc(OC)cc5)nn4ccn3c2=O)cc1,8.44
6,COC(=O)c1ccc(NC(=O)Cn2nc3nc(N4CCCCCC4)ccn3c2=O)cc1,7.17
7,COc1ccc(-c2cc3c4nn(CC(=O)Nc5ccc6c(c5)OCO6)c(=O)n4ccn3n2)cc1,8.96
8,CCCCn1c(=O)c2sccc2n2c(CCC(=O)NC(C)C34CC5CC(CC(C5)C3)C4)nnc12 (stereo not drawn),9.01
9,CC(=O)c1ccc(NC(=O)Cn2nc3ccc(-c4ccccc4)nn3c2=O)cc1,7.56
10,CCCCc1ccc(NC(=O)Cn2nc3c(Sc4ccccc4CC)nccn3c2=O)cc1,-7.41
11,COc1cc(NC(=O)Cn2nc3ccc(-c4ccc(Cl)cc4)nn3c2=O)cc(OC)c1,-2.47
12,O=c1c2nn(Cc3ccccc3F)c(=O)n2ccn1-c1ccccc1,4.1
13,Cc1cc(C)c(NC(=O)Cn2nc3c4cc(-c5ccc(C)c(C)c5)nn4ccn3c2=O)c(C)c1,-7.12
14,Cc1oc(-c2cccc(Cl)c2)nc1CSc1nc2ccccc2n2c(C)nnc12,0.94
15,Cc1cc(Br)ccc1NC(=O)Cn1nc2c(Sc3ccccc3)nccn2c1=O,4.58
16,Cc1cc2nn(CC(=O)Nc3ccc(C)c(F)c3)c(=O)n2c(Nc2ccc(C)c(F)c2)n1,6.9
17,O=c1c2nnc(SCc3cccc(C(F)(F)F)c3)n2ccn1-c1ccc(Br)cc1,11.27
18,CCCCN(C)c1ccc2nnc(CCc3nc(-c4ccc(OCc5ccccc5)cc4)no3)n2n1,-12.25
19,O=C(Cn1nc2c(=O)n(-c3ccc(Br)cc3)ccn2c1=O)Nc1ccc(F)cc1F,3.27

# Test system: Escherichia coli
# Conditions: Concentration 32 ug.mL-1;; ASSAY_TEST Inhibition of Bacterial Growth; detection method Absorption (OD600); MEDIA CAMHB; plate type 384well; NBS; CORNING #3640; time 18 hr
row,Structure (SMILES),Inhibition [%]
1,COc1ccc(-c2cc3c4nnc(SCC(=O)Nc5ccc(C)cc5Cl)n4ccn3n2)cc1,-3.13
2,Cc1oc(-c2cccc(Cl)c2)nc1CSc1nc2ccccc2n2c(C(C)C)nnc12,-2.96
3,COC(=O)c1ccccc1NC(=O)Cn1nc2c3cc(-c4ccc(OC)cc4)nn3ccn2c1=O,4.87
4,Cc1ccc(NC(=O)Cn2nc3c(Sc4ccccc4)nccn3c2=O)c(C)c1,-4.74
5,Cc1cccc(N(Cc2ccccc2F)S(=O)(=O)c2ccc3nncn3c2)c1,-5.15
6,CC1CCN(C(=O)Cn2nc3n(Cc4cccs4)c(=O)c4sccc4n3c2=O)CC1,-8.96
7,Cc1ccc(NC(=O)Cn2nc3c(SC4CCCCC4)nccn3c2=O)c(Br)c1,-5.93
8,CCC(C)NC(=O)CCn1c(=O)c2ccccc2n2c(=O)n(CC(=O)NCc3cccs3)nc12 (stereo not drawn),-2.09
9,CCOc1ccc(NC(=O)Cn2nc3ccc(Sc4cccc(F)c4)nn3c2=O)cc1,-8.51
10,CCCc1nnc2c(=O)n(CC(=O)Nc3ccc(Br)cc3)c3ccccc3n12,2.53
11,Cc1ccc(-c2cc3c4nnc(SCC(=O)Nc5cccc(Cl)c5C)n4ccn3n2)cc1,-2.31
12,CCOc1ccccc1CNC(=O)CCc1nnc2ccc(-c3ccccc3)nn12,-2.56
13,Cc1cccc(C)c1NC(=O)Cn1nc2ccc(SCc3ccc(Cl)cc3)nn2c1=O,-13.3
14,Cc1ccc(-c2cc3c4nn(CC(=O)Nc5ccccc5C)c(=O)n4ccn3n2)cc1C,2.13
15,Cc1ccc(NC(=O)Cn2nc3c(Sc4ccccc4)nc4ccccc4n3c2=O)cc1C,-4.65
16,COc1ccccc1-n1ccn2c(=O)n(Cc3ccc(F)cc3Cl)nc2c1=O,-2.36
17,O=C(Cn1nc2nc(Nc3ccc(F)cc3)ccn2c1=O)Nc1cc(F)ccc1F,-2.67
18,CCc1ccccc1NC(=O)Cn1nc2n(C)c(=O)c3c(c(-c4ccccc4)cn3C)n2c1=O,-11.71
19,Cc1cc(C)cc(N(Cc2c(F)cccc2Cl)S(=O)(=O)c2cccn3cnnc23)c1,-4.41
20,COc1ccccc1-n1ccn2c(SCC(=O)c3ccc(C)cc3C)nnc2c1=O,-10.12

row,Structure (SMILES),Inhibition [%]
1,COc1cc(NC(=O)C(C)Sc2nnc3c(=O)n(-c4ccccc4OC)ccn23)cc(OC)c1 (stereo not drawn),-4.09
2,O=C(Cn1nc2c3cc(-c4ccc(F)cc4)nn3ccn2c1=O)Nc1ccc(Br)cc1,-9.31
3,O=C(Cn1nc2c(N3CCOCC3)nccn2c1=O)Nc1ccc(Cl)cc1F,5.15
4,CCOc1ccc(-n2ccn3c(SCC(=O)Nc4ccc(C)c(C)c4)nnc3c2=O)cc1,-21.19
5,COc1ccc(NC(=O)Cn2nc3c4cc(-c5ccc(OC)cc5)nn4ccn3c2=O)cc1,2.94
6,COC(=O)c1ccc(NC(=O)Cn2nc3nc(N4CCCCCC4)ccn3c2=O)cc1,-2.48
7,COc1ccc(-c2cc3c4nn(CC(=O)Nc5ccc6c(c5)OCO6)c(=O)n4ccn3n2)cc1,6.89
8,CCCCn1c(=O)c2sccc2n2c(CCC(=O)NC(C)C34CC5CC(CC(C5)C3)C4)nnc12 (stereo not drawn),0.33
9,CC(=O)c1ccc(NC(=O)Cn2nc3ccc(-c4ccccc4)nn3c2=O)cc1,-5.17
10,CCCCc1ccc(NC(=O)Cn2nc3c(Sc4ccccc4CC)nccn3c2=O)cc1,-10.67
11,COc1cc(NC(=O)Cn2nc3ccc(-c4ccc(Cl)cc4)nn3c2=O)cc(OC)c1,-10.38
12,O=c1c2nn(Cc3ccccc3F)c(=O)n2ccn1-c1ccccc1,-4.13
13,Cc1cc(C)c(NC(=O)Cn2nc3c4cc(-c5ccc(C)c(C)c5)nn4ccn3c2=O)c(C)c1,-12.18
14,Cc1oc(-c2cccc(Cl)c2)nc1CSc1nc2ccccc2n2c(C)nnc12,1.96
15,Cc1cc(Br)ccc1NC(=O)Cn1nc2c(Sc3ccccc3)nccn2c1=O,-5.92
16,Cc1cc2nn(CC(=O)Nc3ccc(C)c(F)c3)c(=O)n2c(Nc2ccc(C)c(F)c2)n1,-1.96
17,O=c1c2nnc(SCc3cccc(C(F)(F)F)c3)n2ccn1-c1ccc(Br)cc1,-4.81
18,CCCCN(C)c1ccc2nnc(CCc3nc(-c4ccc(OCc5ccccc5)cc4)no3)n2n1,-8.06
19,O=C(Cn1nc2c(=O)n(-c3ccc(Br)cc3)ccn2c1=O)Nc1ccc(F)cc1F,-0.82

# Reference: ChEMBL document CHEMBL4513146, “CO-ADD screening of Karazin Kharkiv National University (Ukraine) compounds”
